Yeast superoxide – lowers age-related superoxide in aged yeast cells | hit rate 0.18% among 330,000 | superoxide response (% of plate mean), % at 10 µM | S. cerevisiae aged cells, superoxide DHE fluorescence; hits give low values;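 active means superoxide response under a set limit, about three screen SD below normal, cut at about 65% in these data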;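 further: yeast aged for seven days with compound at 30 °C before DHE staining; 100% = average MFI of all compound-treated wells on the plate with controls excluded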
ALR inh – blocks human ALR sulfhydryl oxidase activity; hit rate 3.8% among 290,000; purified ALR, DTT oxidation, H2O2 HRP-luminol luminescence; AID 485317; inhibition, % (no concentration beside the values);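 active means mean replicate inhibition above about 79%, with every replicate also reaching it, limit read from the data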
A3G deaminase – inhibitors of human APOBEC3G DNA deaminase. Q9HC16. recombinant A3G, ssDNA deamination FAM/TAMRA fluorescence. inhibition, % at 20 µM. hit rate 0.28% among 330,000. AID 493012;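 active means inhibition of at least 40% at 20 µM, with no more than 30% in the related APOBEC3A deaminase screen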;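 further: plate controls were DMSO wells with A3G for no effect and wells lacking A3G enzyme for full effect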
A3A deaminase – blocks human APOBEC3A ssDNA deamination; P31941; recombinant A3A, FAM/TAMRA ssDNA deamination fluorescence; inhibition, % at 20 µM; hit rate 0.41% among 330,000; AID 493011;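 active means at least 40% inhibition at 20 µM here, with at most 30% in a related deaminase screen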;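 further: plate controls were A3A with DMSO for no effect and wells lacking A3A enzyme for full effect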
NRP1-CendR mod – modulators of CendR peptide binding to human neuropilin-1. O14786. FAM-RPARPAR peptide binding to NRP-1, fluorescence polarization. inhibition, % at 25 µM. hit rate 0.85% among 360,000;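 active means inhibition or corrected inhibition above about 18%, plus a signal ratio from 0.5 to 1.5, limit read from the data, passing the limit was not always enough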
Target sequence (O14786 whole entry, looked up): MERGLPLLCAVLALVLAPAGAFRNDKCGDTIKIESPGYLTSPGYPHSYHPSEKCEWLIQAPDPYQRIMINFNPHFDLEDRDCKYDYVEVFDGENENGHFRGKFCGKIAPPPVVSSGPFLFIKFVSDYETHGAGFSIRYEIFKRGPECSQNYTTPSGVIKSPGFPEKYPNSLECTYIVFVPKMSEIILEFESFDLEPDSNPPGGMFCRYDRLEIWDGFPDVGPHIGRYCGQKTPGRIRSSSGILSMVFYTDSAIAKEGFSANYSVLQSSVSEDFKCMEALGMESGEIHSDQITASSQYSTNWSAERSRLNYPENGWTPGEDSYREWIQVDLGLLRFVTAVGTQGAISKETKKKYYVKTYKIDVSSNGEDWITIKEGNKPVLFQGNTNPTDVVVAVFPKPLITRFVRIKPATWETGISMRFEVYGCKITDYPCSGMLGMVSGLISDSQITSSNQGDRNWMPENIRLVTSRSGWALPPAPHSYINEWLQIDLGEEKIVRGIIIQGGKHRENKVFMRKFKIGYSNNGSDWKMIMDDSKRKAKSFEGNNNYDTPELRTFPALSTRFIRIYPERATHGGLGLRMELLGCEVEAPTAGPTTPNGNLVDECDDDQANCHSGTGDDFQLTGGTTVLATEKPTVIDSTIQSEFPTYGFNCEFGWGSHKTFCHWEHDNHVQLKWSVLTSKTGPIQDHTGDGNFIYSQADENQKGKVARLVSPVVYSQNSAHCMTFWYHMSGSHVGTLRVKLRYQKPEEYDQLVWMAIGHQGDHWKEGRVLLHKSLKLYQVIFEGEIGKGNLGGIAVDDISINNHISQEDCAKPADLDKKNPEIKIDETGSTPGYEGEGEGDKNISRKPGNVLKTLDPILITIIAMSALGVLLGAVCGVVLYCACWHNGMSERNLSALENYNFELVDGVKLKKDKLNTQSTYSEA
M18AAP inhibitor – PfM18AAP enzyme inhibition; recombinant PfM18AAP, H-Glu-NHMec fluorogenic cleavage; AID 1822; inhibition, % at 7.35 µM; hit rate 1.2% among 290,000;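 active means inhibition above the campaign mean inhibition over all tested compounds plus 3 SD, cut at about 28% in these data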;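 further: 0% = plate median of test compound wells and 100% = 2 mM ZnCl2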
An asterisk follows results filed as active; . = not tested or not shown. Compounds with a hit are over-represented: about 5.2% of the library has one in this group of screens.

SMILES	Yeast superoxide	ALR inh	A3G deaminase	A3A deaminase	NRP1-CendR mod	M18AAP inhibitor
CC(=O)Nc1ccc(S(=O)(=O)NCc2nnnn2-c2ccc(F)cc2)cc1	105	-2	-4	-1	14	.
C=CCn1c(=N)n(CC(=O)OCC)c2ccccc21	84	99*	1	1	14	3
Cc1ccc(OCC(=O)N/N=C\c2ccc(C)o2)c([N+](=O)[O-])c1	.	.	.	.	-80	-14
C/C(CC(=O)Nc1ccc(Cl)c(C(F)(F)F)c1)=N\NC(N)=S	101	26	-3	-2	13	9
O=c1oc(Nc2ccccc2Cl)nc2ccccc12	.	.	.	.	8	-2
CCN(CC)S(=O)(=O)N1CCC(C(=O)NCCC2=CCCCC2)CC1	93	-10	-5	-2	27*	5
O=C(N=C1SC2CS(=O)(=O)CC2N1c1ccc(Cl)cc1)C1CCCO1 (stereo not drawn)	100	3	-3	1	-2	0
COc1ccccc1NS(=O)(=O)c1cc(N/C(=N\S(=O)(=O)c2ccccc2)c2ccc(F)cc2)ccc1Cl	93	-5	0	4	34*	-5
O=C(COC(=O)c1ccc[nH]c1=O)Nc1cc(S(=O)(=O)N2CCCCC2)ccc1Cl	104	-17	-4	1	5	0
CCN1CCN(C(=O)C2CCCN(c3ncnc4c3nc3n4CCCCC3)C2)CC1 (stereo not drawn)	88	1	-3	-5	0	5
CS/C(N)=N/N=C/c1cc(C)ccc1O	121	-12	-6	-4	11	26
O=C(Cc1coc2cc(O)ccc12)NNC(=O)c1cccs1	100	99*	-8	-4	-2	.
CC(C)c1ccc(NC(=O)CSc2nc(=O)n(CCCN3CCOCC3)c3c2CCCC3)cc1	91	99*	7	2	2	.
O=C(COc1ccccc1)NNc1c2ccccc2nc2ccccc12	121	98*	-6	-3	4	2
S=c1[nH]nc(CNc2ccc(Cl)cc2)n1Cc1ccccc1	109	99*	-10	-6	19	9
CC(C)=CC(O)C/C(C)=C/COc1ccc2ccc(=O)oc2c1 (stereo not drawn)	98	6	-9	-4	26*	.
CC(=O)N1c2ccccc2C2(O)N=C(C)SC12 (stereo not drawn)	80	53	46*	-1	7	42*
CC(C)(C)OC(=O)[C@H](CCCCN)NC(=O)c1nc[nH]c1C(=O)N[C@@H](CCCCN)C(=O)OC(C)(C)C	95	1	-2	1	21*	.
COc1cccc(C(=O)NN=C2CCCC2)c1	100	6	-12	0	3	-1
CCN(CCNC(=O)C1CCCN(S(=O)(=O)CC)C1)c1ccccc1 (stereo not drawn)	82	99*	-2	1	9	20
CN1c2ccc([N+](=O)[O-])cc2N(C)C1(C)c1ccccc1 (stereo not drawn)	118	99*	8	-4	-18	7
Oc1cccc(C(=S)N2CCN(Cc3ccccc3)CC2)c1	101	19	15	-4	1	29*
CC(=O)NCc1ccc(S(=O)(=O)N/N=C/c2ccc(N(C)C)cc2)cc1	91	98*	-6	-6	4	6
Oc1ccc(/C=C/c2ccnc3ccccc23)cc1	108	13	-5	0	-3	19
Cc1ccc(N2C(=O)CSC2c2cccs2)cc1 (stereo not drawn)	111	99*	0	-2	6	-2
SMILES	Yeast superoxide	ALR inh	A3G deaminase	A3A deaminase	NRP1-CendR mod	M18AAP inhibitor
C=CCn1c(SCC(=O)O)nc2sc(CC)cc2c1=O	93	-5	3	2	26*	2
c1ccc(SCCN2CCN(c3ccccc3)CC2)cc1	96	98*	-4	-4	9	4
CC12CCC(C(=O)N(c3ccccn3)c3ccccn3)(OC1=O)C2(C)C (stereo not drawn)	99	-5	-9	-6	-2	-3
Cc1ccccc1CSc1nc2ccccc2c(=O)[nH]1	100	-6	2	1	2	2
C/C(=N\NC(=S)NC1CCCCC1)c1ccc(Cl)c(Cl)c1	97	-4	-3	2	8	-18
COc1cccc(S(=O)(=O)NCC(=O)N2CCCCCC2)c1	98	.	-4	-3	-3	-8

Screening results as filed in PubChem.
